The term AC50 denotes the midpoint of the concentration-response curve, whichever way the signal moves.

Inconclusive results are not listed. Activity calls are given as the source filed them. Rule for the calls, unless noted: active = hit-call score of the fitted dose curve at least 0.9, where 1 is the maximum; inactive = score below 0.9.

The results in this text go back to PubChem BioAssay (EPA / NIEHS).

Test [1] is described as follows: CCTE_Shafer_MEA_dev_per_network_spike_spike_percent: CCTE's Neural Network Formation Assay for Percent of Spikes in a Network Spike, Shafer Lab (AID 2284054). The method, boiled down:
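Metric: fraction of spikes falling in a 0.05 s window at network-spike peaks. Recordings were made on days 5, 7, 9 and 12 and collapsed by trapezoidal AUC. Cultures were rat cortical neurons on MEA plates, dosed continuously from plating, re-dosed at media changes.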

Test [2] is described as follows: CCTE_Shafer_MEA_dev_LDH: CCTE's Lactate Dehydrogenase Assay for Cytotoxicity in the Neural Network Formation Assay, Shafer Lab (AID 2284068; active = hit-call score of the fitted dose curve at least 0.9, where 1 is the maximum;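 note: exposure for twelve days from plating with re-dosing on DIV 5 and 9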). An outline of the steps: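 Rat cortical primary neurons, MEA culture; dosing day 0–12, full medium plus compound exchange DIV 5, 9. Read-out: LDH enzyme activity, spectrophotometric. DMSO = negative control/baseline; signal loss → cytotoxicity.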

Test [3] in a line: CCTE_Shafer_MEA_dev_AB: CCTE's Alamar Blue Assay for Cytotoxicity in the Neural Network Formation Assay, Shafer Lab (AID 2284083; active = hit-call score of the fitted dose curve at least 0.9, where 1 is the maximum;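 note: resazurin reduction fluorescence as viability of cultured neurons; twelve days of exposure from plating with re-dosing on DIV 5 and 9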). The method, boiled down: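 Rat cortical primary cultures, 1.5 x 10^5 cells/well on MEA; continuous compound exposure over 12 days of network development, re-dosed with full medium change DIV 5 and 9. Alamar Blue fluorescence; loss of signal = cytotoxicity vs DMSO baseline.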
For orientation: Resazurin is reduced to fluorescent resorufin, in cell work by metabolically active cells.

The nature of test [4]: CCTE_Shafer_MEA_dev_mutual_information_norm: CCTE's Neural Network Formation Assay for Mutual Information Normalization, Shafer Lab (AID 2284091).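 Note: mutual information between electrodes summarised as area under curve across four recording days; potency is for a decrease in mutual information relative to DMSO.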 The method, boiled down: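 Shared information across electrodes, tracked on days 5, 7, 9 and 12 of network development and collapsed as trapezoidal area under the curve. Rat cortical cultures were treated continuously from plating, with treatment renewed at feeds on DIV 5 and 9; DMSO baseline, negative-direction fit.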

A short description of test [5]: CCTE_Mundy_HCI_Cortical_Synap_Neur_Matur_NeuriteSpotCountPerNeuriteLength: CCTE's Synaptogenesis and Neurite Maturation Assay in rat cortical cells for Neurite Spot Count per Neurite Length, Mundy Lab (AID 2284210). An outline of the steps: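 Synaptophysin spots per unit neurite length, measured by automated imaging of MAP2/synaptophysin/Hoechst-stained neurons. Cultures from rat cortex received chemical at DIV 7 with media change through DIV 12; glial growth arrested by AraC at DIV 5; DMSO baseline.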

Test [6] is described as follows: CCTE_Mundy_HCI_Cortical_Synap_Neur_Matur_BPCount: CCTE's Synaptogenesis and Neurite Maturation Assay in rat cortical cells for Branch Point Count, Mundy Lab (AID 2284211). The method, boiled down: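 In this multiplexed morphology assay, cortical cells from rat receive chemicals at DIV 7 and are fixed at DIV 12, then immunostained and imaged; branch points are counted, with DMSO as baseline.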

The nature of test [7]: CCTE_Mundy_HCI_Cortical_NOG_NeuriteCount: CCTE's Neurite Outgrowth Assay in rat cortical cells for Neurite Count, Mundy Lab (AID 2284212).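 Note: cells fixed about two days after chemical exposure began.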 An outline of the steps:
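Rat cortical primary cells; compound added 2 h post-plating, 1/10 dilution of working solution. Anti-betaIII-tubulin/AF488 ICC; ArrayScan neurite count vs DMSO.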

Test [8] can be described thus: CCTE_Mundy_HCI_Cortical_NOG_NeuriteLength: CCTE's Neurite Outgrowth Assay in rat cortical cells for Neurite Length, Mundy Lab (AID 2284213).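 Note: neurites imaged about 48 to 50 h after chemical exposure began.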 The method, boiled down: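 First, rat primary cortical cells were plated and, 2 h later, given test chemical as a 1/10 dilution. Finally, βIII-tubulin immunostaining enabled automated imaging of neurite length.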
Test [9] is described as follows: CCTE_Mundy_HCI_Cortical_Synap_Neur_Matur_NeuriteLength: CCTE's Synaptogenesis and Neurite Maturation Assay in rat cortical cells for Neurite Length, Mundy Lab (AID 2284214). The method, boiled down:
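DMSO-normalised neurite length, from high-content imaging of anti-MAP2-stained rat cortical cells fixed at DIV 12. Glia were suppressed with AraC (DIV 5) before chemical exposure from DIV 7.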

The nature of test [10]: CCTE_Mundy_HCI_Cortical_Synap_Neur_Matur_SynapseCount: CCTE's Synaptogenesis and Neurite Maturation Assay in rat cortical cells for Synapse Count, Mundy Lab (AID 2284218). An outline of the steps: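 Endpoint: synapses/neuron by HCI (synaptophysin puncta on MAP2-labelled neurites, Hoechst nuclei). Rat primary cortical cells, AraC DIV 5, dosed DIV 7, fixed DIV 12; DMSO negative control.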

Test [11] in a line: CCTE_Mundy_HCI_hN2_NOG_NeuriteCount: CCTE's Neurite Outgrowth Assay in human hN2 cells for Neurite Count, Mundy Lab (AID 2284219; active = hit-call score of the fitted dose curve at least 0.9, where 1 is the maximum). An outline of the steps:
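In this morphology assay, hNP1-derived neurons received test chemical 2 h post-plating and were fixed two days later in warm paraformaldehyde/sucrose containing Hoechst 33342. Neurites, labelled by rabbit anti-βIII-tubulin (1:800) and Alexa Fluor-488 (1:500), were counted automatically.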

The nature of test [12]: CCTE_Mundy_HCI_hN2_NOG_NeuriteLength: CCTE's Neurite Outgrowth Assay in human hN2 cells for Neurite Length, Mundy Lab (AID 2284220; active = hit-call score of the fitted dose curve at least 0.9, where 1 is the maximum). An outline of the steps:
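Plate hNP1-derived neurons, then add chemical 2 h later as a 1/10 dilution. Stain with anti-βIII-tubulin then Alexa Fluor-488 secondary, and image automatically to measure neurite length.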

The nature of test [13]: CCTE_Mundy_HCI_hN2_NOG_NeuronCount: CCTE's Neurite Outgrowth Assay in human hN2 cells for Neuron Count, Mundy Lab (AID 2284221; active = hit-call score of the fitted dose curve at least 0.9, where 1 is the maximum). An outline of the steps:
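Read-out is the number of betaIII-tubulin-positive neurons imaged by automated high-content analysis, with DMSO as negative control.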

Test [14] can be described thus: CCTE_Mundy_HCI_Cortical_Synap_Neur_Matur_NeuriteCount: CCTE's Synaptogenesis and Neurite Maturation Assay in rat cortical cells for Neurite Count, Mundy Lab (AID 2284222).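 Note: exposure from day 7 to day 12 in vitro with readout at day 12.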 The method, boiled down:
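Primary rat cortical cells were plated, treated with AraC at DIV 5, then exposed to chemicals from DIV 7 through DIV 12. After fixation and immunostaining for MAP2 and synaptophysin, imaging quantified neurites, with DMSO as the negative control.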

Test [15] can be described thus: CCTE_Mundy_HCI_Cortical_Synap_Neur_Matur_CellBodySpotCount: CCTE's Synaptogenesis and Neurite Maturation Assay in rat cortical cells for Cell Body Spot Count, Mundy Lab (AID 2284223). The method, boiled down: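 Primary rat cortical cultures, AraC added at DIV 5; dosed DIV 7 through DIV 12 […]. Fixed, stained for MAP2 and synaptophysin with Hoechst; cell body-associated synaptophysin puncta per neuron counted by high-content imaging, loss vs DMSO.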

A short description of test [16]: CCTE_Mundy_HCI_hNP1_Pro_ResponderAvgInten: CCTE's Proliferation Assay in human neuroprogenitor cells, Mundy Lab (AID 2284224; active = hit-call score of the fitted dose curve at least 0.9, where 1 is the maximum). The method, boiled down: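 Proliferation was scored as BrdU labelling intensity in human neural progenitors derived from WA09 embryonic cells, measured 26.25 hours after chemical dosing. Activity was fitted relative to DMSO.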
Test [17] in a line: CCTE_Mundy_HCI_Cortical_NOG_NeuronCount: CCTE's Neurite Outgrowth Assay in rat cortical cells for Neuron Count, Mundy Lab (AID 2284236; active = hit-call score of the fitted dose curve at least 0.9, where 1 is the maximum;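 note: neurons counted by imaging betaIII-tubulin and Hoechst stained cortical cells; cells exposed to compound for about 48 hours before fixation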). An outline of the steps: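 Read-out: neuron number by high-content imaging of betaIII-tubulin (Alexa Fluor-488) and Hoechst-labelled rat primary cortical cells.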
Test [18] can be described thus: CCTE_Mundy_HCI_Cortical_NOG_BPCount: CCTE's Neurite Outgrowth Assay in rat cortical cells for Branch Point Count, Mundy Lab (AID 2284237).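 Note: branch points counted about two days after chemical exposure.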 An outline of the steps: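 Measured 50.33 h after dosing, this morphology endpoint uses rat primary cortical cultures labelled for betaIII-tubulin. Branch points are quantified by high-content imaging, with DMSO as negative control and baseline.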

Test [19] is described as follows: CCTE_Mundy_HCI_hNP1_Casp3_7: CCTE's Caspase-Glo 3/7 Assay in human neuroprogenitor cells for Apoptosis, Mundy Lab (AID 2284240). An outline of the steps:
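Apoptosis is scored by activated caspase-3/7 luminescence in WA09-derived neural progenitor cells, measured 26.5 h after chemical dosing. Values represent gain of signal relative to DMSO vehicle.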

Test [20] is described as follows: CCTE_Mundy_HCI_hNP1_CellTiter: CCTE's Cell Titer-Glo 2 Assay in human neuroprogenitor cells for Viability, Mundy Lab (AID 2284241; active = hit-call score of the fitted dose curve at least 0.9, where 1 is the maximum). The method, boiled down: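 Human neural progenitor cells (hNP1, WA09-derived) were plated on poly-L-ornithine/laminin and grown 40 to 44 hours at 37 °C, 5% CO2 before chemical addition. Twenty-four hours later, ATP was measured by CellTiter-Glo luminescence; loss of signal versus DMSO indicates reduced viability.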
(In general: ATP-based viability assays read luminescence as a measure of living cells.)

Test [21] in a line: CCTE_Mundy_HCI_Cortical_Synap_Neur_Matur_NeuronCount: CCTE's Synaptogenesis and Neurite Maturation Assay in rat cortical cells for Neuron Count, Mundy Lab (AID 2284242; active = hit-call score of the fitted dose curve at least 0.9, where 1 is the maximum;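 note: hits reduce neuron count versus DMSO baseline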). An outline of the steps: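 Measured at DIV 12: fluorescently labelled neurons (Hoechst nuclei, MAP2) in rat primary cortical cultures, counted by high-content imaging. AraC suppressed glia from DIV 5; DMSO served as negative control.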

`CCC[CH2][Sn]([CH2]CCC)([CH2]CCC)[O][Sn]([CH2]CCC)([CH2]CCC)[CH2]CCC`: the AC50 was 77 nM (active) in [1]; 32.8 nM (active) in [2]; 45.5 nM (active) in test [3]; 34.5 nM (active) in test [4]; 23 nM (active) in test [6]; 27.8 nM (active) in [7]. In addition, the AC50 in test [8] is 22.1 nM (active); in test [9], 14.5 nM (active); in test [10], 22 nM (active); in test [11] it was 47.8 nM (active); in test [12] it was 43.6 nM (active); in [13] it was 31.9 nM (active). For the same compound, the concentration at half-maximal activity (AC50) is 31.1 nM (active) in test [15]; 125 nM (active) in test [16]; 31.1 nM (active) in test [17]; 27.7 nM (active) in test [18]; 115 nM (active) in [19]; 57.2 nM (active) in test [20]. Also, the AC50 in [21] was 10.8 nM (active). Also, the call in test [5] and in test [14] was inactive.
